KDM5B inhibitor: Primary screen for KDM5B Histone Demethylases FDH-coupled qHTS | AID 1347165, 2019 | Potency, µM (doses to about 57.7 µM), most hits filed as inhibitors | Lysine-specific demethylase 5B (Homo sapiens), Q9UGL1 | KDM5B demethylase, FDH-coupled NADH fluorescence (FDH is formaldehyde dehydrogenase) | actives 2.6% (n = 220,000); active = well fitted inhibition curve with a large enough effect; also: 0% is about no effect; nearly all actives have a fitted effect of over 70% in size
Target sequence (Q9UGL1 whole entry, looked up): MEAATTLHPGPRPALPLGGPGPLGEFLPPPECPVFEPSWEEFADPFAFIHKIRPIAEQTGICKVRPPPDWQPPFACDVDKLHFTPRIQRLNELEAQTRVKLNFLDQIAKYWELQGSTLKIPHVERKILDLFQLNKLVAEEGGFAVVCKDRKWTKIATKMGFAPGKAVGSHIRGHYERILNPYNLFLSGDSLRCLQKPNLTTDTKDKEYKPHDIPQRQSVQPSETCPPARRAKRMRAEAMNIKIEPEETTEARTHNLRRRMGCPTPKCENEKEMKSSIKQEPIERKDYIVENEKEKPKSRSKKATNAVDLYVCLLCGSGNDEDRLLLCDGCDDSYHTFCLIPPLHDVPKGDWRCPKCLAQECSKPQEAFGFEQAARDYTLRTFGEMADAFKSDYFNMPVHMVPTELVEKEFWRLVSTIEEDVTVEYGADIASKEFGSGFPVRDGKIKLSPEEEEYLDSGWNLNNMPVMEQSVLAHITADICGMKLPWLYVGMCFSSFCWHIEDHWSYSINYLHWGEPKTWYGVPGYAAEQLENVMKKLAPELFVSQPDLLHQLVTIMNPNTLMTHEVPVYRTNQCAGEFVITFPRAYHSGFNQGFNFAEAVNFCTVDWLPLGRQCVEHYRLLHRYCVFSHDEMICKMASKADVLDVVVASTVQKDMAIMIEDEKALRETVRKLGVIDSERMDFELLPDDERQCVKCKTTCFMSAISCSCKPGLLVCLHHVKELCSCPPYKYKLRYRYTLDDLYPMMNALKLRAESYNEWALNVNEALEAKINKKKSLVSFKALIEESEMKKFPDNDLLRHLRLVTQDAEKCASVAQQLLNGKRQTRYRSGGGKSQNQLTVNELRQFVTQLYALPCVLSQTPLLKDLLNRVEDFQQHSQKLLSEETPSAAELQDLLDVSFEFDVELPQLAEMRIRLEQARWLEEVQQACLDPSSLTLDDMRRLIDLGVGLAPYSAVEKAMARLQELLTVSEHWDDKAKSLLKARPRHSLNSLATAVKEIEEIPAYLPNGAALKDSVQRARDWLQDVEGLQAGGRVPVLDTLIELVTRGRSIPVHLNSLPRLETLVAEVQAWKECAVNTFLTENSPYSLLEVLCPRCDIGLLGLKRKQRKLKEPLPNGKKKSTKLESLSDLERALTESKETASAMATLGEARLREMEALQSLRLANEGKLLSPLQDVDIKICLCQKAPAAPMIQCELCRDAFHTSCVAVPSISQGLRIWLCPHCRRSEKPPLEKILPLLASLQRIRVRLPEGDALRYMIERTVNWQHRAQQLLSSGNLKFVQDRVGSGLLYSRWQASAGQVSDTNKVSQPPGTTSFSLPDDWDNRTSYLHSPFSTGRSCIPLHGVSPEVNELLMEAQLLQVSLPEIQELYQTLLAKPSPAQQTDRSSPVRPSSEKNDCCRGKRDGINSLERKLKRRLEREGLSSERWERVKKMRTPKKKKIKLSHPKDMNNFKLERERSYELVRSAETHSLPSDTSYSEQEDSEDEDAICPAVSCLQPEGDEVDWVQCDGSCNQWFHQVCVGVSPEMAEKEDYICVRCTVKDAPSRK
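qHTS format, multiple compound concentrations. Buffer 50 mM HEPES pH 7.5/0.01% Tween-20; 200 nM KDM5BΔAP final; 10 min compound preincubation; substrate-mix levels 12.5 µM peptide, 25 µM α-KG, 0.25 mM NAD⁺; 30 min RT; ΔRFU.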
Starred values were filed as active, the others as inactive; i = inactive. Only a selection was taken, and hits are over-represented in it overall. Potency is read from the fitted curve at half-maximal effect.

SMILES	KDM5B inhibitor
COC(=O)c1ccc(C(=O)Oc2ccc(C(C)=O)cc2)cc1	i
O=C1c2cc(N3CCOCC3)nc(-c3cccc(F)c3)c2CN1Cc1ccccc1	32µM*
Cn1cc(CN2Cc3c(cc(N4CCOCC4)nc3-c3cccnc3)C2=O)cn1	35µM*
O=C(O)CCNc1c(-c2ccc(F)cc2)nc2cnccn12	28µM*
CN(C)[C@@H]1[C@@H](NC(=O)CCc2nc3ccccc3[nH]c2=O)[C@H]2CCO[C@H]21	28µM*
COc1ccc(NC(=O)Cc2nnc(SCC(=O)NC34CC5CC(CC(C5)C3)C4)n2C)cc1	i
CN1CCN(Cc2ccc(-c3cnc4c(OCc5ccccc5)nccn34)cc2)CC1	32µM*
CC(=O)NCCNC(=O)c1ccc(-c2ncc3cnc(-c4cccc(F)c4)cn23)cc1	28µM*
CNC(=O)c1cccc(-c2cnc3[nH]cc(CC(=O)Nc4cccc(F)c4)c3c2)c1	i
Cc1ccc(-c2nnn(CC(=O)N(C)Cc3ccc(Cl)s3)n2)cc1	i
O=C(NCc1cccc(F)c1)C1CCc2sc(C(=O)N3CCCCC3)cc2C1 (stereo not given)	i
O=C(NCc1nnc2ccc(-c3ccc(Cl)cc3)nn12)c1cccc2[nH]ccc12	i
O=C(CCc1cccc(F)c1)NCc1ccc(F)cc1C(F)(F)F	i
CC(NC(=O)CCc1ccco1)C1CCCO1 (stereo not given)	i
COCCNC(=O)c1ccc(CC2CCN(C(=O)CCc3ccc(OC)cc3)CC2)cc1	i
N#CC1CCN(C(=O)c2nc(-c3cccnc3)c3ccccn23)CC1	100µM*
O=C(OCC(=O)N1CCCCCC1)c1cnc2ccccc2n1	i
Cc1cn2nc(C(=O)NCc3cccnc3)cc2c(N2CCCC2)n1	i
COc1ccccc1CC(=O)N1CCCc2ncc(C(=O)Nc3ccccc3)cc21	i
COc1ccc(CNC(=O)CN(c2ccc(C(C)C)cc2)S(=O)(=O)c2c(C)n[nH]c2C)cc1	i
CC(C)C1CN(C(=O)c2n[nH]c3c2CCC3)CCC(=O)N1CC1CC1 (stereo not given)	i
O=C(CCc1ncc(-c2ccc(F)cc2F)o1)Nc1ccc(Cl)cc1Cl	i
CC1(COc2cccnc2)COc2ccc(C(=O)NCC3CCOCC3)cc2N1 (stereo not given)	35µM*
CC(C)N1CC[C@@H]2[C@H]1C(=O)NC[C@H](CCC(=O)N1CCN(c3ccccn3)CC1)N2C	32µM*
COc1cccc(-c2nc3cnccn3c2NCCC(=O)N2CCCC(C)C2)c1 (stereo not given)	28µM*
SMILES	KDM5B inhibitor
CCCNC(=O)CC(c1ccc(OC)c(OC)c1)c1c[nH]c2c(CC)cccc12 (stereo not given)	i
CCOc1ccc(NC(=O)c2cnn3c2NC(c2ccc(OC)cc2)=CC3c2ccccc2)cc1 (stereo not given)	i
CCN1CCN(c2oc(-c3ccccc3F)nc2C#N)CC1	i
COc1ccc(NC(=O)N[C@@H](CCSC)C(=O)O)cc1	i
CN1CCCCCC1C(=O)N1CCN(c2ccc(C#N)cn2)CC1 (stereo not given)	28µM*
Cc1cn2nc(C(=O)N3CCN(c4cccc(Cl)c4)CC3)cc2c(N2CCCC2)n1	35µM*
Cc1ccc2c(c1)N(CCC(=O)NCCCN1CCCC1)C(=O)C(C)O2 (stereo not given)	i
c1c[nH]c(-c2nc3ccncc3[nH]2)c1	32µM*
O=C(Nc1cccc(F)c1)c1ccc2oc(=O)n(Cc3ccccc3)c2c1	i
NC(=O)C1CCN(C(=O)COc2ccc3c(=O)c(-c4ccccc4)coc3c2)CC1	i
O=C(O)/C(=C/c1cccs1)c1cccs1	i
Cc1ccccc1OCC(=O)N1CCC(c2nc3ccccc3o2)CC1	i
COc1ccc(C(=O)Oc2ccccc2Br)cc1Br	i
COCCn1c(C)nnc1-c1cc(Nc2ccccc2)ccn1	i
COc1ccc(-c2onc(C)c2C(=O)NCc2cccs2)cc1	i
COCC(=O)N[C@H]1CCN2C(=O)c3ccccc3NC(=O)[C@@H]2C1	i
COc1cccc(CC(=O)NCCn2ccn3nc(-c4ccc(C)cc4C)cc3c2=O)c1	i
COc1ccc2[nH]c(C)c(C(=O)CN3CCCC(C)C3)c2c1 (stereo not given)	i
COc1ccc(C(C)=O)c(OC(=O)/C=C/c2cccs2)c1	i
CC(=O)NC(NC(C)=O)C(O)C(O)C(O)C(O)CO (stereo not given)	i
CCC(c1cccs1)N1C(=O)[C@H]2CN(S(=O)(=O)c3ccccc3F)C[C@H]2C1=O (stereo not given in full)	i
COc1cccc(NC(=O)C2CCN(S(=O)(=O)c3c(C)noc3C)CC2)c1	i
Cc1ccc(NC(=O)CSc2nc(CN(C)C)nc3ccccc23)c(C)c1	i
O=C(NCCc1ccccc1)c1ccc(Cl)c(S(=O)(=O)N2CCOCC2)c1	i
Cc1ncoc1C(=O)NCC1Cn2cccc2CN1Cc1ccccc1 (stereo not given)	28µM*
SMILES	KDM5B inhibitor
CSc1ccc(/C=C/C(=O)Nc2cc(Cl)ccc2C)cc1	i
O=C(Cn1ccc2c(Cl)cccc21)Nc1ccc2[nH]ccc2c1	i
Cc1ccc(C(=O)N2CCC(C(NC(=O)c3cccs3)C(=O)NC3CC3)CC2)cc1 (stereo not given)	i
N#Cc1ccc(CN2CC3(C2)NC(=O)c2ccccc2O3)cc1	i
CS(=O)(=O)N1CCCc2cc(C(=O)CSc3ccc(F)c(F)c3)ccc21	i
COc1ccc(-c2ccc3c(c2)C(=O)N2CC[C@H](NC(=O)COCC(=O)O)[C@H]2C(=O)N3)cc1	20µM*
O=c1cc(CN2CCN(Cc3ccccc3)CC2)c2cc(Cl)c(O)cc2o1	i
CCCCN(C)S(=O)(=O)c1cc(-c2nc(-c3cccc(F)c3)no2)sc1C	i
Cc1ccc(C)c(NC(=O)CCn2cnc3c2c(=O)n(C)c(=O)n3C)c1	i
CCCS(=O)(=O)N1CCc2n[nH]c(=O)n2CC1	i
CC(NC(=O)CCNC(=O)c1ccc(F)cc1Cl)c1ccc(Cl)c(Cl)c1 (stereo not given)	i
COc1cc(/C=C(\C#N)c2ccccc2)c(Br)cc1OCc1ccccc1Cl	i
Cc1c(C)c2ccc(OCC(=O)Nc3ccccc3)c(C)c2oc1=O	i
O=C1c2cnc(-c3cccc(CO)c3)nc2OCCN1c1cccc(C(F)(F)F)c1	i
CCCc1ccc(S(=O)(=O)NCC2CCCN2CC)cc1 (stereo not given)	i
Cc1ccccc1NC(=O)COC(=O)c1cccc2c(=O)c(C)c(-c3ccccc3)oc12	i
O=C(c1cc(-c2cccnc2)c2nncn2n1)N1CCOCC1	89µM*
CCCNc1nc(-c2cccc(Cl)c2)cs1	i
Cc1[nH]cnc1CN1CCCC(C(=O)Nc2ccc(-c3cccc(F)c3)cc2)C1 (stereo not given)	i
O=C(CCC1CCCC1)Nc1cccc2ccccc12	i
Cc1c(-c2ccccc2F)[nH]c2ccc(CNC(=O)C3CCCN(C(N)=O)C3)cc12 (stereo not given)	28µM*
NC(=O)CCS(=O)(=O)CCN1CCN(S(=O)(=O)c2ccccc2)CC1	i
O=C1COc2ccc(N3CCCC3)nc2CN1Cc1ccccc1	35µM*
COc1ccc(-c2cc(N3CCN(C(=O)Cc4cccc(C)c4)CC3)n[nH]2)cc1	i
Cc1cccc(NC(=O)CSc2nnc(COc3ccc(Cl)cc3)n2Cc2ccco2)c1	i
O=C(NCc1ccc(F)cc1)c1cccc(S(=O)(=O)Nc2ccc3c(c2)OCO3)c1	i

Screens deposited in PubChem BioAssay by National Center for Advancing Translational Sciences (NCATS).
